Measured values from PubChem BioAssay AID504882 (Broad Institute, 2011).
Screen size: about 1,200 compounds; about 290 (24%) were called active. About 9% were inconclusive and are not listed. How the calls were made is not given here. Only a sample is shown. Measured potencies and affinities stand elsewhere.

Experiment: LCL viability reduction – cell-based, plate reader, cherry-picks, set 2, cytotoxicity control, dose response (AID 504882);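 further: 0% = neutral control wells and -100% = positive control wells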
Conditions: EBV lymphoblastoid cells (LCL) viability; series mostly up to 19.5 µM; activity change, negative = cytotoxicity: at the top concentration

Row | SMILES | activity change, negative = cytotoxicity
1 | O=C(N/N=C(/CC(=O)c1cccs1)C(F)(F)F)c1ccc(O)cc1 | 18.3% (inactive)
2 | CCC(C)[C@H](NC(=O)NCc1cccnc1)C(=O)OC (some centres undefined) | 11.4% (inactive)
3 | Cc1cccc(C)c1NC(=O)CN(C)C(=O)c1ccc(-c2cccc(C(F)(F)F)c2)o1 | 25.4% (inactive)
4 | O=C(CN1C(=O)c2ccccc2S1(=O)=O)c1ccc(F)c(F)c1 | 15.6% (inactive)
5 | COc1ccc(-n2c(SCC(=O)Nc3ccc4c(c3)OCO4)nc3c(c2=O)SCC3)cc1 | 16.8% (inactive)
6 | Cc1ccnc(NC(=O)CCC(=O)c2cccs2)c1 | -9.24% (inactive)
7 | COc1ccc(C(=O)Nn2c(SCC(=O)NC3CCCCC3)nc3ccccc3c2=O)cc1 | -5.87% (inactive)
8 | NC(=O)CC(NC(=O)c1ccccc1)c1ccc(NC2CCN(Cc3ccccc3)CC2)c([N+](=O)[O-])c1 (centres undefined) | 18.1% (inactive)
9 | Cc1cccc(Cn2cc(SCC(=O)Nc3nccs3)c3ccccc32)c1 | -0.243% (inactive)
10 | COC(=O)c1c(O)ccc(Oc2ccccc2)c1C(=O)OC | 5.36% (inactive)
11 | COc1ccc2oc(C(=O)NCCc3ccccc3)c(C)c2c1 | -3.62% (inactive)
12 | COc1ccc(-n2c(SCC(=O)Nc3cc(C)on3)nc3c(c2=O)SCC3)cc1 | 17.6% (inactive)
13 | Cc1ccc(-n2ccc(=O)c(C(=O)Nc3ccc(S(=O)(=O)N4CCOCC4)cc3)n2)cc1 | 17.9% (inactive)
14 | O=C1c2ccccc2C(Nc2cccnc2)N1Cc1ccccc1 (centres undefined) | 22.9% (inactive)
15 | COc1cc(C(=S)N2CCOCC2)cc(OC)c1OC(=O)c1ccc(F)cc1 | 24.8% (inactive)
16 | COc1cc(/C=N/NC(=O)c2cccc(S(=O)(=O)N3CCOCC3)c2)cc(OC)c1O | 21.9% (inactive)
17 | O=C(NOCc1ccccc1)c1ccc(Cl)cc1Cl | -4.17% (inactive)
18 | C[C@H]1C[C@H]2[C@@H]3CCC4=CC(=O)C=C[C@]4(C)[C@@]3(F)[C@@H](O)C[C@]2(C)[C@@]1(O)C(=O)CO | 22.7% (inactive)
19 | CC1CCC(NC(=O)CC2Oc3ccccc3NC2=O)CC1 (centres undefined) | 5.69% (inactive)
20 | O=C1CN(C(=O)c2ccc(F)c(S(=O)(=O)N3CCOCC3)c2)c2ccccc2N1 | 14.2% (inactive)
21 | CC(C)c1nnc(NC(=O)c2ccc(N3C(=O)CCC3=O)cc2)s1 | 18% (inactive)
22 | COc1cc2c(cc1OC)-c1cc(Nc3ccc4c(c3)OCCO4)nc(=O)n1CC2 | 19.9% (inactive)
23 | COc1cccc(C(=O)Nc2nc3ccccc3[nH]2)c1 | -12.2% (inactive)
24 | COc1ccccc1C=NN=Cc1ccccc1O | 28.7% (inactive)
25 | CCCC(=O)NCCCc1nc2ccccc2[nH]1 | -0.384% (inactive)
26 | CCc1ccc(-c2nnn(CCC(=O)OC)n2)cc1 | 13.5% (inactive)
27 | COc1cccc(C(=O)CC(=O)C(=O)Nc2ccc(C)cc2Cl)c1 | -18.2% (inactive)
28 | CCc1ccc(/C=C/C(=O)C2C(=O)c3ccccc3C2=O)cc1 | -11.9% (inactive)
29 | O=C(OCc1ccccc1F)c1cc2ccccc2cc1O | 12.3% (inactive)
